Assay results as given in PubChem BioAssay (EPA / NIEHS).
Inconclusive results are not listed. Activity calls are given as the source filed them. Rule for the calls: active = hit-call score of the fitted dose curve at least 0.9, where 1 is the maximum; inconclusive = response in the unintended direction; inactive = score below 0.9.

read-out: glucuronosyltransferase (UGT1A1), UGT1A1 (gene 54658); test: CLD_UGT1A1_6hr: CellzDirect (CLD) Gene Expression Assay for glucuronosyltransferase (UGT1A1) at 6 hours (AID 2283672)
Method: CLD_6hr is a cell-based, multiplexed-readout assay that uses hepatocyte, a human liver primary cell, with measurements taken at 6 hours after chemical dosing in a 96-well plate.CLD_UGT1A1_6hr is one of 16 assay component(s) measured or calculated from the CLD_6hr assay. It is designed to make measurements of mRNA induction, a form of inducible reporter, as detected with chemiluminescence signals by Quantitative Nuclease Protection Assay (qNPA) technology.Data from the assay component CLD_UGT1A1_6hr was analyzed at the endpoint, CLD_UGT1A1_6hr, in the positive analysis fitting direction relative to DMSO as the negative control and baseline of activity. Using a type of inducible reporter, gain-of-signal activity can be used to understand changes in the reporter gene as they relate to the gene UGT1A1. Furthermore, this assay endpoint can be referred to as a primary readout. To generalize the intended target to other relatable targets, this assay endpoint is annotated to the transferase intended target family, where subfamily is glucuronosyltransferase.
Human hepatocyte cultures were treated daily for two consecutive days with fresh dosing solutions containing appropriate concentrations of the 320 ToxCast chemicals (chemical identities were blinded to CellzDirect and other ToxCast collaborators), vehicle control (0.2% DMSO), and positive control inducers as summarized in Table 1. Due to the large number of treatment groups and chemicals examined, the ToxCast chemicals were divided into two groups (spanning two independent cultures of hepatocytes from separate donor preparations (Hu778: ToxCast plates 1 and 2; Hu776: ToxCast plates 3 and 4). Each preparation of human hepatocyte cultures was treated with respective vehicle control, medium only control, set of six positive controls/reference chemicals for the five hepatic receptor pathways, and a subset of eight of the ToxCast chemicals (indoxacarb, pyrithiobac-sodium, norflurazon, cyhalofop-butyl, methomyl, thiram, acetochlor, and propiconazole). These replicate data, coupled with internal replicates designed within the blinded ToxCast chemical library, provided additional data to evaluate interindividual differences between hepatocyte preparations and their potential impact on chemical profiles.Cell morphology and integrity were evaluated using phase-contrast microscopy as an indicator of hepatocyte cell health (Tyson & Green, 1987). Cultures for each treatment group (i.e., media, vehicle [0.2% DMSO], positive control inducers [multiple concentrations], and the ToxCast chemicals [multiple concentrations]) were observed and cell morphology was assessed relative to vehicle control cultures at each harvest time point (0, 6, 24, or 48 h). […] Images were evaluated at the conclusion of the study to assess changes in cell integrity and account for the effects of chemical exposure on uncharacteristic changes in concentration-dependent gene expression profiles. The results from these determinations of apparent cytotoxicity were annotated (yes/no) alongside the corresponding qNPA data for reference.At the conclusion of each treatment period, hepatocyte cultures (96-well) were washed with 1 volume of HBSS, lysed by addition of 25 ul ArrayPlate lysis buffer (HTG, Tucson, AZ), and 70 ul/well of Denaturation Oil, denatured by incubation at 95C for 10 min, and frozen at approximately -70C until analysis by nuclease protection assay (qNPA) (Roberts et al., 2007). For qNPA analysis, cell lysates were thawed at 50C for approximately 30 min, qNPA probes were added, and samples were incubated at 95C for 10 min to begin the detection process by denaturing the target RNA, dissociating the duplexes and secondary structure hybridization. At the conclusion of the hybridization period, S1 nuclease reagent was added to each sample to digest all nonprotected nucleotides at 50C for 60-90 min. […]

Row | Compound | outcome
1 | ClC1C(Cl)C(Cl)C(Cl)C(Cl)C1Cl (stereo not given) | inactive
2 | COP(=O)(OC)OC=C(Cl)Cl | inactive
3 | CC(C)N(C(=O)COc1nnc(C(F)(F)F)s1)c1ccc(F)cc1 | inactive
4 | O=C(NC(=O)c1c(F)cccc1F)Nc1ccc(OC(F)(F)C(F)OC(F)(F)F)c(Cl)c1 (stereo not given) | inactive
5 | CN1CSC(=S)N(C)C1 | inactive
6 | O=C(Nc1ccccc1)Nc1cnns1 | inactive
7 | O=[N+]([O-])c1c(Cl)c(Cl)c(Cl)c(Cl)c1Cl | inactive
8 | COP(=S)(OC)Oc1ccc(SC)c(C)c1 | inactive
9 | CCOC1Oc2ccc(OS(C)(=O)=O)cc2C1(C)C (stereo not given) | inactive
10 | CCC(C)(C)C(=O)OC1=C(c2ccc(Cl)cc2Cl)C(=O)OC12CCCCC2 | inactive
11 | CC(C)(C)C(O)C(Oc1ccc(Cl)cc1)n1cncn1 (stereo not given) | inactive
12 | O=S(=O)(O)C(F)(F)C(F)(F)C(F)(F)C(F)(F)C(F)(F)C(F)(F)C(F)(F)C(F)(F)F | inactive
13 | CCC(C)Nc1c([N+](=O)[O-])cc(C(C)(C)C)cc1[N+](=O)[O-] (stereo not given) | inactive
14 | CC1(C)C(C=C(Cl)Cl)C1C(=O)OC(C#N)c1ccc(F)c(Oc2ccccc2)c1 (stereo not given) | inactive
15 | CCN(CC)C(=O)SCc1ccc(Cl)cc1 | inactive
16 | O=C(O)COc1ccc(Cl)cc1Cl | inactive
17 | CNC(=O)/C=C(\C)OP(=O)(OC)OC | inactive
18 | N#CN | inactive
19 | CC(C)(C)C(O)/C(=C\c1ccc(Cl)cc1Cl)n1cncn1 (stereo not given) | inactive
20 | Clc1ccccc1-c1nnc(-c2ccccc2Cl)nn1 | inactive

Row | Compound | outcome
21 | O=[N+]([O-])/N=C1\NCCN1Cc1ccc(Cl)nc1 | inactive
22 | Cc1[nH]c(=O)n(C(C)(C)C)c(=O)c1Cl | inactive
23 | CNC(=O)Oc1ccccc1OC(C)C | inactive
24 | O=C(O)C(F)(F)C(F)(F)C(F)(F)C(F)(F)C(F)(F)C(F)(F)C(F)(F)F | inactive
25 | COC(=O)c1ccccc1S(=O)(=O)NC(=O)N(C)c1nc(C)nc(OC)n1 | inactive
26 | Cc1cc(C)nc(NC(=O)NS(=O)(=O)c2ccccc2C(=O)OC2COC2)n1 | inactive
27 | Oc1ccc(Cl)cc1Cc1ccccc1 | inactive
28 | CC(C)OC(=O)Nc1cccc(Cl)c1 | inactive
29 | CNC(=O)CSP(=S)(OC)OC | inactive
30 | O=C(O)CCCOc1ccc(Cl)cc1Cl | inactive
31 | CCCN(CCOc1c(Cl)cc(Cl)cc1Cl)C(=O)n1ccnc1 | inactive
32 | COc1nn(CSP(=S)(OC)OC)c(=O)s1 | inactive
33 | COP(=S)(OC)Oc1ccc([N+](=O)[O-])cc1 | inactive
34 | CCC(C)(NC(=O)c1cc(Cl)c(C)c(Cl)c1)C(=O)CCl (stereo not given) | inactive
35 | CCCN(CCC)c1c([N+](=O)[O-])cc(C(F)(F)F)cc1[N+](=O)[O-] | inactive
36 | CNC(=O)Oc1cccc(N=CN(C)C)c1 | inactive
37 | C[C@H]1[C@H](c2ccc(Cl)cc2)SC(=O)N1C(=O)NC1CCCCC1 | inactive
38 | CCS(=O)(=O)c1cccnc1S(=O)(=O)NC(=O)Nc1nc(OC)cc(OC)n1 | inactive
39 | CCOCN(C(=O)CCl)c1c(C)cccc1CC | inactive
40 | CCOc1nc(NC)nc(NC(=O)NS(=O)(=O)c2ccccc2C(=O)OC)n1 | inactive
